The text below walks through data of PubChem BioAssay (NCATS).

Inconclusive results are not listed. Active and inactive are the calls of the source. Calls follow the shape of the dose curve; as a rule, active = well fitted curve in the direction sought with a large enough effect; inconclusive = small, poorly fitted or top-dose-only effect, or another doubt; inactive = no such curve, though single readings can be large; an effect the other way counts as inactive or inconclusive.

The nature of assay [1]: Quantitative High-Throughput drug screen in 47 multiple myeloma cell lines against the NCATS MIPE library collection: Delta47_JCRB cell viability assay (AID 1918925; also: nearly all actives have a fitted effect of over 45% in size). In outline: (§1)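 Myeloma cells (500 per well) were exposed to MIPE 4.0 compounds by pin transfer and incubated 48 hours at 37C, 5% CO2. Viability was read as ATP by CellTiter-Glo luminescence, normalised to DMSO (100%) and media-only (0%) wells.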

Assay [2] is described as follows: Quantitative High-Throughput drug screen in 47 multiple myeloma cell lines against the NCATS MIPE library collection: EJM_DSMZ cell viability assay (AID 1918926; also: nearly all actives have a fitted effect of over 30% in size). The method, boiled down:
as §1

Assay [3] in a line: Quantitative High-Throughput drug screen in 47 multiple myeloma cell lines against the NCATS MIPE library collection: AMO1_DSMZ cell viability assay (AID 1918927; also: nearly all actives have a fitted effect of over 30% in size). The method, boiled down: as §1
A short description of assay [4]: Quantitative High-Throughput drug screen in 47 multiple myeloma cell lines against the NCATS MIPE library collection: ARP1_JJKsccF8 cell viability assay (AID 1918928; also: nearly all actives have a fitted effect of over 40% in size). The method, boiled down: (§2)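 Each line was plated at 500 cells/well and treated 48 h with library drugs. Viability came from CellTiter-Glo luminescence relative to DMSO and cell-free medium controls.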

The nature of assay [5]: Quantitative High-Throughput drug screen in 47 multiple myeloma cell lines against the NCATS MIPE library collection: ARD_JJKsccE7 cell viability assay (AID 1918929). In outline:
as §1

Assay [6] in a line: Quantitative High-Throughput drug screen in 47 multiple myeloma cell lines against the NCATS MIPE library collection: KMM1_JCRB cell viability assay (AID 1918960). Also: nearly all actives have a fitted effect of over 30% in size. In outline:
as §2

The nature of assay [7]: Quantitative High-Throughput drug screen in 47 multiple myeloma cell lines against the NCATS MIPE library collection: KHM11_PLB cell viability assay (AID 1918962). Also: nearly all actives have a fitted effect of over 35% in size. In outline:
(§3)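 Steps: seed 500 cells per well; pin-transfer MIPE 4.0 library; incubate 48 h at 37C, 5% CO2, humidified; add CellTiter-Glo, 5 min room temperature; read luminescence.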

Assay [8] is described as follows: Quantitative High-Throughput drug screen in 47 multiple myeloma cell lines against the NCATS MIPE library collection: JIM3_ECACC cell viability assay (AID 1918963; also: nearly all actives have a fitted effect of over 35% in size). In outline: as §3
Assay [9] in a line: Quantitative High-Throughput drug screen in 47 multiple myeloma cell lines against the NCATS MIPE library collection: JIM1_ECACC cell viability assay (AID 1918964). In outline: as §1
The nature of assay [10]: Quantitative High-Throughput drug screen in 47 multiple myeloma cell lines against the NCATS MIPE library collection: H1112_PLB cell viability assay (AID 1918967; also: nearly all actives have a fitted effect of over 30% in size). In outline:
as §1

The nature of assay [11]: Quantitative High-Throughput drug screen in 47 multiple myeloma cell lines against the NCATS MIPE library collection: Karpas620_DSMZ cell viability assay (AID 1918959). Also: nearly all actives have a fitted effect of over 30% in size. The method, boiled down:
as §3

Assay [12] can be described thus: Quantitative High-Throughput drug screen in 47 multiple myeloma cell lines against the NCATS MIPE library collection: INA6_PLB cell viability assay (AID 1918965; also: nearly all actives have a fitted effect of over 55% in size). The method, boiled down:
(§4)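 CellTiter-Glo luminescence (ATP) after 48 h compound exposure, 37C/5% CO2; 500 cells/well; MIPE 4.0 approved/investigational drugs pinned in; DMSO = 100%, media only = 0% viability.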

Assay [13] is described as follows: Quantitative High-Throughput drug screen in 47 multiple myeloma cell lines against the NCATS MIPE library collection: JJN3_DSMZ cell viability assay (AID 1918966; also: nearly all actives have a fitted effect of over 50% in size). In outline: as §1
The nature of assay [14]: Quantitative High-Throughput drug screen in 47 multiple myeloma cell lines against the NCATS MIPE library collection: Karpas417_ECACC cell viability assay (AID 1918961). To be noted: Karpas417 myeloma viability, CellTiter-Glo ATP luminescence, 48 h; viability (% of DMSO): at 45.8 µM (top of the series). In outline:
as §4
In general terms: Cellular ATP, detected with luciferase, serves as a proxy for viable cell number.
Potency is read from the fitted curve at half-maximal effect.

Regarding `C[C@@H]1CC=CC=CC=CC=C[C@@H](O[C@@H]2O[C@H](C)[C@@H](O)[C@H](N)[C@H]2O)C[C@@H]2O[C@](O)(C[C@@H](O)C[C@@H]3O[C@@H]3C=CC(=O)O1)C[C@H](O)[C@@H]2C(=O)O`, the Potency in assay [1] is 11.8 µM (active); in assay [4] it was 4.18 µM (active); in [7], 13.2 µM (active); in assay [8] it was 5.9 µM (active); in [10] it was 16.6 µM (active). Moreover, the Potency entry in assay [2], in assay [3], in [5], in assay [6] and in assay [9] was “inactive” throughout.

In the case of `N#CC(=C1Nc2ccccc2S1)c1ccnc(OCc2ccc(CN3CCOCC3)cc2)n1`, the Potency in assay [1] is 7.43 µM (active); in assay [3] it was 0.0332 µM (active); in assay [4] it was 23.5 µM (active); in assay [5], 0.105 µM (active); in [11], 0.0264 µM (active); in [6], 0.0743 µM (active). Besides, the Potency in assay [8] was 5.26 µM (active); in assay [12], 5.26 µM (active); in assay [13], 2.09 µM (active).

`CO[C@H]1/C=C\O[C@@]2(C)Oc3c(C)c(O)c4c(O)c(c5c(nc6cc(C)ccn65)c4c3C2=O)NC(=O)C(C)=CC=C[C@H](C)[C@H](O)[C@@H](C)[C@@H](O)[C@@H](C)[C@H](OC(C)=O)[C@H]1C`: the Potency is 11.8 µM (active) in [1]; 16.6 µM (active) in [3]; 18.7 µM (active) in [5]; 18.7 µM (active) in assay [11]; 18.7 µM (active) in [6]; 0.833 µM (active) in assay [14]. In [9], the Potency was 18.7 µM (active). In addition, the Potency result in assay [8] and in assay [10] was “inactive” throughout.

Consider `COc1cc(C=CC(=O)O)ccc1O`, for which the Potency entry in [1], in [2], in assay [5], in assay [11], in assay [6] and in assay [7] was “inactive” throughout. Moreover, the Potency entry in [13] was “inactive”. Also, the Potency in assay [14] is 0.0042 µM (active).

For the compound `CC1(C)[C@H]2CC[C@]3(C)[C@@H](C(=O)C=C4[C@@H]5C[C@@](C)(C(=O)O)CC[C@]5(C)CC[C@]43C)[C@@]2(C)CC[C@@H]1O`, the Potency result in [1], in [2], in [4], in assay [5], in [11] and in assay [6] was “inactive” in each case. The Potency entry in [8], in assay [12] and in assay [10] was “inactive” in each case.

As for `OC[C@H]1O[C@@H](O[C@H]2[C@@H](O)[C@@](O)(CO)O[C@@H]2CO)[C@H](O)[C@@H](O)[C@@H]1O`, the Potency entry in assay [1], in assay [2], in [4], in assay [5], in assay [6] and in assay [8] was “inactive” throughout. Besides, the Potency result in assay [12] and in [10] was “inactive” each time.

Take `Cc1c(-c2cccc3c(CCCOc4cccc5ccccc45)c(C(=O)O)n(Cc4cccnc4)c23)c(COc2ccc(N3CCN([S+](=O)([O-])N(C)C)CC3)cc2)nn1C`: the Potency in assay [1] is 14.8 µM (active); in assay [2], 14.8 µM (active); in [7], 20.9 µM (active); in assay [12], 16.6 µM (active); in assay [13] it was 23.5 µM (active); in assay [10], 20.9 µM (active). Besides, the Potency entry in assay [3], in [5], in assay [11], in assay [6] and in assay [9] was “inactive” in each case.

For `CCC[C@@H](NC(=O)[C@@H]1[C@H]2CCC[C@@H]2CN1C(=O)[C@@H](NC(=O)[C@@H](NC(=O)c1cnccn1)C1CCCCC1)C(C)(C)C)C(=O)C(=O)NC1CC1`, the Potency is 14.8 µM (active) in assay [1], 18.7 µM (active) in assay [3], 18.7 µM (active) in assay [11] and 18.7 µM (active) in [10]. In [2], the Potency entry is “inactive”.

As to `CCOC(=O)[C@H]1O[C@H]1C(=O)N[C@@H](CC(C)C)C(=O)NCCC(C)C`, the Potency result in assay [1], in assay [2], in [3], in [5], in assay [6] and in assay [7] was “inactive” throughout. The Potency entry in assay [12] and in assay [10] was “inactive” each time.

Take `CN[C@H]1[C@@H](O[C@@H]2[C@H](O[C@@H]3[C@@H](O)[C@@H](O)[C@@H](N=C(N)N)[C@@H](O)[C@@H]3N=C(N)N)O[C@H](C)[C@@]2(O)C=O)O[C@@H](CO)[C@@H](O)[C@H]1O`: the Potency result in assay [1], in assay [2], in assay [4], in assay [11], in assay [6] and in assay [8] was “inactive” each time. In addition, the Potency result in assay [9], in assay [12] and in assay [10] was “inactive” throughout.

For the compound `O=C(c1ccc(F)c(F)c1Nc1ccc(I)cc1F)N1CC(O)([C@H]2CCCCN2)C1`, the Potency in assay [1] is 20.9 µM (active); in [3], 3.32 µM (active); in assay [5], 10.5 µM (active); in [11], 0.105 µM (active); in [6], 11.8 µM (active); in assay [7], 0.0372 µM (active). Further, the Potency in assay [8] is 14.8 µM (active); in [12] it was 10.5 µM (active); in assay [10] it was 16.6 µM (active).
